# Laboratory results published in PMC7862700, “An all-to-all approach to the identification of sequence-specific readers for epigenetic DNA modifications on cytosine”.
# Experiments:
# Assay in all cases: DAPPL (digital affinity profiling via proximity ligation, sequencing); 10 mM Tris-HCl pH 7.5, 50 mM NaCl, 1 mM DTT, 4% glycerol, room temperature, 30 min; GST-TFs on glutathione beads, 16-mer random dsDNA library, 0.1% formaldehyde crosslink after washing; high values mean tight binding
# FLI1 = molecular target: T1, FLI1 (Homo sapiens, UniProt Q01543 1-452); conditions: protein: recombinant; tags: N-terminal GST; dsDNA, one strand shown
# T1 sequence: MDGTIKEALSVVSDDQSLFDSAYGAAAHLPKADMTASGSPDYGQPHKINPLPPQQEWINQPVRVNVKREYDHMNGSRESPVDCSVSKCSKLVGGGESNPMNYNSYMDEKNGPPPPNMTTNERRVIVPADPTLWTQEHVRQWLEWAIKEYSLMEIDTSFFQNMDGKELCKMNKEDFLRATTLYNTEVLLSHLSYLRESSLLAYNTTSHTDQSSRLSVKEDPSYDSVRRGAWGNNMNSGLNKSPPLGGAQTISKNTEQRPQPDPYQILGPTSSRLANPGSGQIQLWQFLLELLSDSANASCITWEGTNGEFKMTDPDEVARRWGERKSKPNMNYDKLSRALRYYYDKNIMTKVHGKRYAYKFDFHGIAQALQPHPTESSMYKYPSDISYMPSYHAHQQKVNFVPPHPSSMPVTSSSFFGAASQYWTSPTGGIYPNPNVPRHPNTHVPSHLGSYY
# Summary of the method: (§1)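 In yeast, human transcription factors were expressed with a GST fusion, then pulled down on glutathione beads and given DNA barcodes. Pooled with a tag-only sample, they were exposed to 200 nmole of a 16-mer random double-stranded DNA library (Tris/NaCl/DTT/glycerol buffer, room temperature, 30 min), washed, crosslinked with 0.1% formaldehyde, proximity-ligated using BsaI/T4 ligase for 1 h at 37 °C, PCR-amplified and read on an Illumina NextSeq500. Each hexamer's frequency of reads for a factor, divided by the matching frequency for the tag-only sample, gives the binding signal.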
# ELK1 = molecular target: T2, ELK1 (Homo sapiens, UniProt P19419 1-428); conditions: protein: recombinant; tags: N-terminal GST; dsDNA, one strand shown
# T2 sequence: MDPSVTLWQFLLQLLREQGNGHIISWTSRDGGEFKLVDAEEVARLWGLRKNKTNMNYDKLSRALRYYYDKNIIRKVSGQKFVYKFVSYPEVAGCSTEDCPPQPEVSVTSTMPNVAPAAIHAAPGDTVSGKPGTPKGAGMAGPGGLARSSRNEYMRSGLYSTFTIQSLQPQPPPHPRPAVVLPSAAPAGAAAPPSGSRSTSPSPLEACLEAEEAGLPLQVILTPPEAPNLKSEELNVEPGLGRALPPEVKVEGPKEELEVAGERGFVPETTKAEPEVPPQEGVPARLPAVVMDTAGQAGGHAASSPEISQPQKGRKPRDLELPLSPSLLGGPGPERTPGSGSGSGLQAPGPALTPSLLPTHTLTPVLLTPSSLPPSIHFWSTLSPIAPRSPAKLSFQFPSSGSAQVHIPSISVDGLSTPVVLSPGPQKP
# Summary of the method: as §1
# ERG = molecular target: T3, ERG (Homo sapiens, UniProt P11308 1-479); conditions: protein: recombinant; tags: N-terminal GST; dsDNA, one strand shown
# T3 sequence: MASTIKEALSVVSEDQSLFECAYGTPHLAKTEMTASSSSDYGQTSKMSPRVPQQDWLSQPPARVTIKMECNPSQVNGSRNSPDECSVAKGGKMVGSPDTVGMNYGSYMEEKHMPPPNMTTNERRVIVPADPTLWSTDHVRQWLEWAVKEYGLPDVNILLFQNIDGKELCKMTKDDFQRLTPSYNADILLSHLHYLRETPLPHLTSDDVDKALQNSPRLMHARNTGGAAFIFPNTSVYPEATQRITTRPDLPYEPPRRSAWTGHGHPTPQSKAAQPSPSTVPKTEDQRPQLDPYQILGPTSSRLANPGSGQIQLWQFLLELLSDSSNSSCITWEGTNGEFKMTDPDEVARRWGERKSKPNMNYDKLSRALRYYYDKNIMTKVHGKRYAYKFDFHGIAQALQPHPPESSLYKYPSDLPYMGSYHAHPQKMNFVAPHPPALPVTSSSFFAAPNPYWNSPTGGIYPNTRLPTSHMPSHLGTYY
# Summary of the method: as §1
# ELF1 = ELF1 (Homo sapiens, UniProt P32519 1-619); conditions: protein: recombinant; tags: N-terminal GST; dsDNA, one strand shown
# ELF1, sequence (P32519 whole entry): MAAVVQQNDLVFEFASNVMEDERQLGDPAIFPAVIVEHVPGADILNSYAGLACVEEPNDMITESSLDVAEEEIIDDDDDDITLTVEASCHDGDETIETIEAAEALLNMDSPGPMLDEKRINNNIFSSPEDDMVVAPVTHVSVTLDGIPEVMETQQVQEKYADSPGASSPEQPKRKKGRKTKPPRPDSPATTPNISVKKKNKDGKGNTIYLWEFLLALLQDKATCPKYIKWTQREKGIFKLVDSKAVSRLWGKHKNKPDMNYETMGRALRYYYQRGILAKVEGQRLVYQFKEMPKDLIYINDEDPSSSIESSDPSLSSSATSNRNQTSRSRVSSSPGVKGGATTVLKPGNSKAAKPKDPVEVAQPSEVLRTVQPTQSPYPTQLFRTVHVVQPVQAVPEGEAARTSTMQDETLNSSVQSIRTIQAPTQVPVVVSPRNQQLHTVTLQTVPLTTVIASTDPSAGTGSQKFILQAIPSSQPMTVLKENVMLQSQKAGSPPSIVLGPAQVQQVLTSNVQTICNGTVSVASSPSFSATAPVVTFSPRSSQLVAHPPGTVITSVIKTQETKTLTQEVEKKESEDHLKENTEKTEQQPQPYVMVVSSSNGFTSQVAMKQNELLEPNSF
# Summary of the method: as §1
# EHF = molecular target: T4, EHF (Homo sapiens, UniProt Q9NZC4 1-300); conditions: protein: recombinant; tags: N-terminal GST; dsDNA, one strand shown
# T4 sequence: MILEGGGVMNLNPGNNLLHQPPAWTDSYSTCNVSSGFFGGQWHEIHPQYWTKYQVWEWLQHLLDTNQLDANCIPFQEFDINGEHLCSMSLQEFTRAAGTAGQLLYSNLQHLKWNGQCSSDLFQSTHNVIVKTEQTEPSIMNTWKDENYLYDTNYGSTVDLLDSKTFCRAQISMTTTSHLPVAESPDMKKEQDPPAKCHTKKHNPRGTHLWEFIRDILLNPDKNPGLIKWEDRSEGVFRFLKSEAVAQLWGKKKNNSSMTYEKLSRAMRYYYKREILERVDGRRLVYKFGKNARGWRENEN
# Summary of the method: as §1
# ETV5 = ETV5 (Homo sapiens, UniProt P41161 1-510); conditions: protein: recombinant; tags: N-terminal GST; dsDNA, one strand shown
# ETV5, sequence (P41161 whole entry): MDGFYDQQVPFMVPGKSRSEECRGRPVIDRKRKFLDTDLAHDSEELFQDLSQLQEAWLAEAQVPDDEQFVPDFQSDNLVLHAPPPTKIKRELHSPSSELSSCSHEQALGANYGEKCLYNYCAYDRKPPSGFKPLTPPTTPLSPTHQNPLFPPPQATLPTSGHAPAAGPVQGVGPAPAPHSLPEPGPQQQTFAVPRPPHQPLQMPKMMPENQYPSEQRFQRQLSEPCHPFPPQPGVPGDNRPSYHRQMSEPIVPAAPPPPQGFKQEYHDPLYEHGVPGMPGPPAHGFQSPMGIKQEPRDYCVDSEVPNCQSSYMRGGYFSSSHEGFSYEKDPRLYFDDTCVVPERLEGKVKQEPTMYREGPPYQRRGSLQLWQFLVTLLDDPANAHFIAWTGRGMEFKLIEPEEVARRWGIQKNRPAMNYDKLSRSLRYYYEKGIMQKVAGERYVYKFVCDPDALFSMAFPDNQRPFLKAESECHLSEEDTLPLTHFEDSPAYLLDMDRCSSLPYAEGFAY
# Summary of the method: as §1
# HSF1 = HSF1 (Homo sapiens, UniProt Q00613 1-529); conditions: protein: recombinant; tags: N-terminal GST; chain copies: 3; dsDNA, one strand shown
# HSF1, sequence (Q00613 whole entry): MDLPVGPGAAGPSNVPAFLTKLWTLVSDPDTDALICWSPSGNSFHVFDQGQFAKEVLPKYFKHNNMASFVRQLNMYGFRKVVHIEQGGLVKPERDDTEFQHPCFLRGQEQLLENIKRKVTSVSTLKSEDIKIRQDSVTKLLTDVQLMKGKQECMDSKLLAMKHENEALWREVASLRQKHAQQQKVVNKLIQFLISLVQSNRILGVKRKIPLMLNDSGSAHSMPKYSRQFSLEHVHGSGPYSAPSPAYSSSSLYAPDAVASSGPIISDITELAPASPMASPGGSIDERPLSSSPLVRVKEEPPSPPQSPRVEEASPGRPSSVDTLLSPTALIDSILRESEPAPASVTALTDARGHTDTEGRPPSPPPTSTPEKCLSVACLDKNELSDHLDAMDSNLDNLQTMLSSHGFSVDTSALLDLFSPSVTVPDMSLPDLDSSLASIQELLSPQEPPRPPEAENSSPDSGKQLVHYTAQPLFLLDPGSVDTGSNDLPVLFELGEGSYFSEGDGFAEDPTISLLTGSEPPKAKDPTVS
# Summary of the method: as §1
# ELF4 = ELF4 (Homo sapiens, UniProt Q99607 1-663); conditions: protein: recombinant; tags: N-terminal GST; dsDNA, one strand shown
# ELF4, sequence (Q99607 whole entry): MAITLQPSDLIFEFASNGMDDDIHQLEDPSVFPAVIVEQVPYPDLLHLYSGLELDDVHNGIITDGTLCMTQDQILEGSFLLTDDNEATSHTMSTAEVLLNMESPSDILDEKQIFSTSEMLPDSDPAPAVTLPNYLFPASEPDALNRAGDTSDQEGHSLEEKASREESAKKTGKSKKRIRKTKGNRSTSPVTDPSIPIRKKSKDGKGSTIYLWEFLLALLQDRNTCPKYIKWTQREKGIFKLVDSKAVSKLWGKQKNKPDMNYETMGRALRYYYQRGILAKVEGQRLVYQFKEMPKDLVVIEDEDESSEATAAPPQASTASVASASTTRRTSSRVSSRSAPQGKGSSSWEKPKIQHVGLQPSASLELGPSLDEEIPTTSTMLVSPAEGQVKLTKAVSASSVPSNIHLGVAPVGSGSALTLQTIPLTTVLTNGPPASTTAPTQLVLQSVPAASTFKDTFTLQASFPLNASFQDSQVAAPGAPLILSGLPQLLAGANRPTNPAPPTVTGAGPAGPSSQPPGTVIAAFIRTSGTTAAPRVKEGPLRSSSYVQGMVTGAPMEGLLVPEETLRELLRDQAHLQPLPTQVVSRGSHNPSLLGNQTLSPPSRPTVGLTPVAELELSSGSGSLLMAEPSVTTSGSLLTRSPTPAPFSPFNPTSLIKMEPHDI
# Summary of the method: as §1
# ELK4 = molecular target: T5, ELK4 (Homo sapiens, UniProt P28324-2 1-405); conditions: protein: recombinant; tags: N-terminal GST; dsDNA, one strand shown
# T5 sequence: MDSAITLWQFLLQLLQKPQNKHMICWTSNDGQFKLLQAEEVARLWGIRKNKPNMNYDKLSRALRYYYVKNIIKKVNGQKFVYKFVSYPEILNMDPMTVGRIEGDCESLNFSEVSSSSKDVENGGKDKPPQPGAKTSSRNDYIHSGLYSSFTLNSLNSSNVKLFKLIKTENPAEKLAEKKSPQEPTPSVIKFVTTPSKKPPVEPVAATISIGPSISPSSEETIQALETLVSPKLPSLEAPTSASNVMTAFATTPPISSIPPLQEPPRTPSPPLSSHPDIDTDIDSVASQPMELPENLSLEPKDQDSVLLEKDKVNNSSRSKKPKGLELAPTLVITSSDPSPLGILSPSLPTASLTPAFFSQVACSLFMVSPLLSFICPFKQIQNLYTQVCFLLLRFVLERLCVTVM
# Summary of the method: as §1
# ETV2 = molecular target: T6, ETV2 (Homo sapiens, UniProt O00321 1-342); conditions: protein: recombinant; tags: N-terminal GST; dsDNA, one strand shown
# T6 sequence: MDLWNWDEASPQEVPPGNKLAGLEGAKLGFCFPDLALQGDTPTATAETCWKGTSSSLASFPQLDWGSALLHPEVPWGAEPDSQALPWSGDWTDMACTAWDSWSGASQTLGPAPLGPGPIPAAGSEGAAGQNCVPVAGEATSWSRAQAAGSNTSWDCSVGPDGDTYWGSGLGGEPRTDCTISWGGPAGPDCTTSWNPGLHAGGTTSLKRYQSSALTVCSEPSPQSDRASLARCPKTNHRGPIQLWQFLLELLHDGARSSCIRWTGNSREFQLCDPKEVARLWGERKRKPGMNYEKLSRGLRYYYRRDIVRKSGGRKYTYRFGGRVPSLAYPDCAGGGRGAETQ
# Summary of the method: as §1
# CRX = CRX (Homo sapiens, UniProt O43186 1-299); conditions: protein: recombinant; tags: N-terminal GST; dsDNA, one strand shown
# CRX, sequence (O43186 whole entry): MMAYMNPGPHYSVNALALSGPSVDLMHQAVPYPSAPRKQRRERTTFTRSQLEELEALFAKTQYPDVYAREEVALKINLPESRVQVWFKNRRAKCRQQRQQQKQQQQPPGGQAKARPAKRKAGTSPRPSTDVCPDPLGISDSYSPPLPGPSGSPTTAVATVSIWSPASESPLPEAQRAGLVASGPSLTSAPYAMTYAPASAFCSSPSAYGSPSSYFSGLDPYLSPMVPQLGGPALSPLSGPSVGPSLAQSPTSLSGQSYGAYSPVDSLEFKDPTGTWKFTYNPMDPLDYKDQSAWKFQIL
# Summary of the method: as §1
# ETV1 = ETV1 (Homo sapiens, UniProt P50549 1-477); conditions: protein: recombinant; tags: N-terminal GST; dsDNA, one strand shown
# ETV1, sequence (P50549 whole entry): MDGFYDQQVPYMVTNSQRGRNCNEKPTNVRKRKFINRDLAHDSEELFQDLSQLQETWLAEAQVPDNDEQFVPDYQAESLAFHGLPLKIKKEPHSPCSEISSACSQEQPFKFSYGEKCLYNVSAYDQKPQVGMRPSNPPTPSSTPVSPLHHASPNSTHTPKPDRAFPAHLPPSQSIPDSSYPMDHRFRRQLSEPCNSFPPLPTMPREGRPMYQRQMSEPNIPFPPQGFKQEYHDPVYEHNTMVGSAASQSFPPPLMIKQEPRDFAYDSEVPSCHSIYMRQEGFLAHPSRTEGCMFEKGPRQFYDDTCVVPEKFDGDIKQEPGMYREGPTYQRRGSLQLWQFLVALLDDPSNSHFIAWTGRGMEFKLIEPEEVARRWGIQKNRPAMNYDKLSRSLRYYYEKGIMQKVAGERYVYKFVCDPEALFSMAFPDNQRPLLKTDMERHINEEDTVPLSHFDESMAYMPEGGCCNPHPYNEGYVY
# Summary of the method: as §1
# GABPA = molecular target: T7, GABPA (Homo sapiens, UniProt Q06546 1-454); conditions: protein: recombinant; tags: N-terminal GST; dsDNA, one strand shown
# T7 sequence: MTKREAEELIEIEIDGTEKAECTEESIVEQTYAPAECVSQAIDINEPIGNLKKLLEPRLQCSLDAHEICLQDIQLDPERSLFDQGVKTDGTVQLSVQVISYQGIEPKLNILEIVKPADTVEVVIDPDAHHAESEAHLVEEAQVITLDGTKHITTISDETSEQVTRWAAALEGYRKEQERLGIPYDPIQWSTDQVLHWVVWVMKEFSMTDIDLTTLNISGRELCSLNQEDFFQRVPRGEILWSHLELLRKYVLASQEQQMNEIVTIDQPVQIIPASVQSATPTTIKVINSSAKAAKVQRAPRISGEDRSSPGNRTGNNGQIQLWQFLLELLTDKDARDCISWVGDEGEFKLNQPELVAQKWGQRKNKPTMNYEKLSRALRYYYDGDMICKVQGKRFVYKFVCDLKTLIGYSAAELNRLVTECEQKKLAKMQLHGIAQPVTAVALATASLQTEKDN
# Summary of the method: as §1
# SPI1 = SPI1 (Homo sapiens, UniProt P17947 1-270); conditions: protein: recombinant; tags: N-terminal GST; dsDNA, one strand shown
# Summary of the method: as §1
# SPIB = SPIB (Homo sapiens, UniProt Q01892 1-262); conditions: protein: recombinant; tags: N-terminal GST; dsDNA, one strand shown
# SPIB, sequence (Q01892 whole entry): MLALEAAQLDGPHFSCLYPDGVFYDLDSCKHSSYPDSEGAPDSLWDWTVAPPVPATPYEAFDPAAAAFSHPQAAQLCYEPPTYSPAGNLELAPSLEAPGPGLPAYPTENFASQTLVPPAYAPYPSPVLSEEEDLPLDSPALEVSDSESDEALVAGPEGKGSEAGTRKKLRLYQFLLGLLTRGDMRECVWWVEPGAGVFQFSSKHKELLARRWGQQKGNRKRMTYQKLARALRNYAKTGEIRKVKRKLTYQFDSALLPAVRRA
# Summary of the method: as §1
# ELK3 = molecular target: T8, ELK3 (Homo sapiens, UniProt P41970 1-407); conditions: protein: recombinant; tags: N-terminal GST; dsDNA, one strand shown
# T8 sequence: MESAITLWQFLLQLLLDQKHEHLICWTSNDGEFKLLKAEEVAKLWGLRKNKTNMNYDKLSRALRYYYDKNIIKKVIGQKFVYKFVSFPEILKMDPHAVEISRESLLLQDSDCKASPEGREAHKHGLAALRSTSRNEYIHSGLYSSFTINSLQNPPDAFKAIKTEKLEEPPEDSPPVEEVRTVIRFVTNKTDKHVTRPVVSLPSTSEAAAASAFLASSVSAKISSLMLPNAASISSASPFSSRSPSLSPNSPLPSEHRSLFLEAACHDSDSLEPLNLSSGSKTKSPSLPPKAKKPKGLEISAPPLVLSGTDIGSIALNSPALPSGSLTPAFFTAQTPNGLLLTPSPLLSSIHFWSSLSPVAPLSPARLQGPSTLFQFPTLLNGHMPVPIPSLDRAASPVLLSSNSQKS
# Summary of the method: as §1
# FEV = molecular target: T9, FEV (Homo sapiens, UniProt Q99581 1-238); conditions: protein: recombinant; tags: N-terminal GST; dsDNA, one strand shown
# T9 sequence: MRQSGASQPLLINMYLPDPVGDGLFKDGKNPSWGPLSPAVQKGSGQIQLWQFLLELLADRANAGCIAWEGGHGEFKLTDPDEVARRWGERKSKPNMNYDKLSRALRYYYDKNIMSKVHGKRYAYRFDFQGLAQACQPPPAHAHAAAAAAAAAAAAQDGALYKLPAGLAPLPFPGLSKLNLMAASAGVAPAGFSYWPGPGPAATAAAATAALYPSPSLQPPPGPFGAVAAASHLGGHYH
# Summary of the method: as §1
# ELF3 = molecular target: T10, ELF3 (Homo sapiens, UniProt P78545 1-371); conditions: protein: recombinant; tags: N-terminal GST; dsDNA, one strand shown
# T10 sequence: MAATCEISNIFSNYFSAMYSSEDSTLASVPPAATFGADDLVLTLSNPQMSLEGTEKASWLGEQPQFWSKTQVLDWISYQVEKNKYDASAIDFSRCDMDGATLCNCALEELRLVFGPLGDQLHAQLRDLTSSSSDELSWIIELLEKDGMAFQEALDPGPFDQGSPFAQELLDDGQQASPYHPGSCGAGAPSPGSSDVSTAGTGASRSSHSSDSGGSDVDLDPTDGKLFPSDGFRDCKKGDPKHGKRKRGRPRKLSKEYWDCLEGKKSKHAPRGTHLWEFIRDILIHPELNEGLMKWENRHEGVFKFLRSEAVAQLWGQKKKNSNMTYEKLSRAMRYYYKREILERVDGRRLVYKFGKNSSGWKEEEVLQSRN
# Summary of the method: as §1
Sequence,binding signal (FLI1),binding signal (ELK1),binding signal (ERG),binding signal (ELF1),binding signal (EHF),binding signal (ETV5),binding signal (HSF1),binding signal (ELF4),binding signal (ELK4),binding signal (ETV2),binding signal (CRX),binding signal (ETV1),binding signal (GABPA),binding signal (SPI1),binding signal (SPIB),binding signal (ELK3),binding signal (FEV),binding signal (ELF3)
ACAGAT,"1.02 fold enrichment (6-mer frequency, TF over GST control)","1.1 fold enrichment (6-mer frequency, TF over GST control)","1.07 fold enrichment (6-mer frequency, TF over GST control)","1.02 fold enrichment (6-mer frequency, TF over GST control)","1.03 fold enrichment (6-mer frequency, TF over GST control)","1 fold enrichment (6-mer frequency, TF over GST control)","1.1 fold enrichment (6-mer frequency, TF over GST control)","1.05 fold enrichment (6-mer frequency, TF over GST control)","1.04 fold enrichment (6-mer frequency, TF over GST control)","1.05 fold enrichment (6-mer frequency, TF over GST control)","1.27 fold enrichment (6-mer frequency, TF over GST control)","1.05 fold enrichment (6-mer frequency, TF over GST control)",–,–,–,–,–,–
GAACAT,"1.01 fold enrichment (6-mer frequency, TF over GST control)","1.02 fold enrichment (6-mer frequency, TF over GST control)","1.03 fold enrichment (6-mer frequency, TF over GST control)","1.02 fold enrichment (6-mer frequency, TF over GST control)","1.05 fold enrichment (6-mer frequency, TF over GST control)","1.12 fold enrichment (6-mer frequency, TF over GST control)","1.81 fold enrichment (6-mer frequency, TF over GST control)","1 fold enrichment (6-mer frequency, TF over GST control)",–,"1.01 fold enrichment (6-mer frequency, TF over GST control)","1.03 fold enrichment (6-mer frequency, TF over GST control)",–,"1.09 fold enrichment (6-mer frequency, TF over GST control)","1.04 fold enrichment (6-mer frequency, TF over GST control)","1.01 fold enrichment (6-mer frequency, TF over GST control)","1.16 fold enrichment (6-mer frequency, TF over GST control)","1.01 fold enrichment (6-mer frequency, TF over GST control)","1.06 fold enrichment (6-mer frequency, TF over GST control)"
